Compound activity as filed in PubChem BioAssay.
TRPML1 blocker: qHTS for Inhibitors of the Human Mucolipin Transient Receptor Potential 1 (TRPML1) | Mucolipin-1 (Homo sapiens), Q9GZU1 | TRPML1-inducible cells, Ca2+ dye fluorescence, FDSS; active compounds read low; inhibition of EC80 agonist-evoked calcium signal | activity change, negative = inhibition, % (test concentration not listed) | hit rate 0.02% among 390,000 | AID 624415, 2012; in the data active = activity change below about -50%; inconclusive = between about -30% and that limit;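 also: stimulus is agonist 54-4 at its EC80 concentration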
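Calcium fluorescence in TRPML1-DL cells induced overnight with Tet: a 110 s read after compound pin addition, then a 110 s antagonist read after challenge with 54-4 at 4 uM final (EC80).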
A-T KAP1 phos: qHTS Assay for Identifying a Potential Treatment of Ataxia-Telangiectasia | Potency, µM (titrated, usually from 57.5 µM), actives largely listed as activators | F2112 A-T fibroblasts, KAP-1 phosphorylation AlphaLISA; neocarzinostatin DNA damage 30 min before lysis | hit rate 0.19% among 320,000; active = well fitted activation curve with a large enough effect; inconclusive = small, poorly fitted or top-dose-only effect; inactive = no such curve, though single readings can be large or run the other way; also: nearly all actives have a fitted effect of over 45% in size
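ATM-like activity read as KAP-1 phosphorylation via AlphaLISA donor/acceptor antibody pairs after lysis and 6 hr at 25C. Cells were ATM-null patient fibroblasts (F2112, hTERT), dosed 60 min, then exposed to the DSB inducer NCS for 30 min.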
TRPV1 PAM: HTS Assay for Compounds that Act as Potentiators of the Vanilloid Receptor 1. potentiation, % at 8.33 µM. Transient receptor potential cation channel subfamily V member 1 (Homo sapiens), Q8NER1. hit rate 0.02% among 320,000. TRPV1-expressing cells, Fluo-8 calcium influx, capsaicin EC20 potentiation; in the data active = potentiation above about 80%; inconclusive = between about 30% and that limit
Target sequence (Q8NER1 whole entry, looked up): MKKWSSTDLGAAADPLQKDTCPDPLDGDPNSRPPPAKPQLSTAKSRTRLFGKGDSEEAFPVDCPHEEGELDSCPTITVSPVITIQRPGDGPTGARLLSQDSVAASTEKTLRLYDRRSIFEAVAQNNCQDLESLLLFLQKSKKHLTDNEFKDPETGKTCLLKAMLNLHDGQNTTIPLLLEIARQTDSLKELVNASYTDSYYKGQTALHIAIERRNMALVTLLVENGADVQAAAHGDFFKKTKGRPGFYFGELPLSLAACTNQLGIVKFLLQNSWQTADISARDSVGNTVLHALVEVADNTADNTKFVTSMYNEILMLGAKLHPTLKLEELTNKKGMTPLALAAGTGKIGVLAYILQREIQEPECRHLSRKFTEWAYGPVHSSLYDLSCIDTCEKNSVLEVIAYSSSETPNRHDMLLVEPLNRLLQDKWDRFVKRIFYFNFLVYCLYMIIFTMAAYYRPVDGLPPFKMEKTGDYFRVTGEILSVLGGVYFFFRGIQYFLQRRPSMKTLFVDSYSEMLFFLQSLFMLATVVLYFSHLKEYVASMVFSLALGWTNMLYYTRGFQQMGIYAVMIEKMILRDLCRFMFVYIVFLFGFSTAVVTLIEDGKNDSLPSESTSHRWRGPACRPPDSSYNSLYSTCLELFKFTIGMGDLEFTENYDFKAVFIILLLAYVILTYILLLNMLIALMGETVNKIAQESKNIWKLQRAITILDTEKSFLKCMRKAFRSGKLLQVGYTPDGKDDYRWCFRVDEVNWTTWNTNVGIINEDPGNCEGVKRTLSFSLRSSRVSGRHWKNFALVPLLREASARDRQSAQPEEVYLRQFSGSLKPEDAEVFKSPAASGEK
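Cells expressing TRPV1 were dye-loaded with Fluo-8 and read kinetically: 10 s baseline, 3 min after compound (agonist portion), then 2 min after EC20 capsaicin (allosteric enhancer portion). Calcium-bound dye fluorescence at 480/520 nm.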
TRPV1 ag: HTS Assay for Compounds that Act as Agonists of the Vanilloid Receptor 1; hit rate 0.19% among 320,000; activation, % at 8.33 µM; TRPV1-expressing cells, Fluo-8 calcium influx, agonist mode; Transient receptor potential cation channel subfamily V member 1 (Homo sapiens), Q8NER1; in the data active = activation above about 80%; inconclusive = between about 30% and that limit
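TRPV1-expressing cells were cultured overnight at 35.5C and loaded with Fluo-8 calcium dye for 40 to 90 min at room temperature. After a 10 s baseline, compound was added and calcium influx was read kinetically for 3 min (ex 480/em 520 nm).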
TRPML1 ag: qHTS for Agonists of the Human Mucolipin Transient Receptor Potential 1 (TRPML1). Mucolipin-1 (Homo sapiens), Q9GZU1. hit rate 0.12% among 410,000. activation, % (concentration not given with the values). TRPML1-expressing cells, Ca2+ dye fluorescence, FDSS. AID 624414, 2012; in the data active = activation above about 50%; inconclusive = mostly about 30% to 49%
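Tet-induced TRPML1-DL cells, 1,500 per well, cultured overnight, were loaded with a no-wash Ca2+ dye for 45–90 min. Calcium fluorescence was recorded on the FDSS for 110 s after compound addition, before the EC80 agonist (4 uM 54-4) was added.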
Numbers stand for hits; i = inactive; ? = inconclusive; nt = no result shown. Most compounds without a hit are left out; they make up all but 0.41% or so of the library.

SMILES	TRPML1 blocker	A-T KAP1 phos	TRPV1 PAM	TRPV1 ag	TRPML1 ag
Cc1c(C(=O)Nc2cccc([N+](=O)[O-])c2)cnn1-c1ccccc1	i	i	i	103	i
COc1cc(OC)c(-c2c3cc(O)c(=O)cc-3oc3cc(O)c(O)cc23)cc1OC	i	i	i	104	112
COc1cc2nc(CC(O)c3nc4cc(OC)c(OC)cc4[nH]3)[nH]c2cc1OC (centres undefined)	nt	nt	nt	nt	i
COc1ccccc1C(=O)OCC(=O)Nc1ccc(N2CCCCC2)cc1	nt	nt	nt	nt	i
CC1CN(c2nc3c(c(=O)n(Cc4ccc(Cl)cc4)c(=O)n3C)n2C)CC(C)O1 (centres undefined)	i	i	i	106	i
Cc1cc(/C=C2\C(=N)N3N=C(c4ccco4)SC3=NC2=O)c(C)n1Cc1ccccc1	i	i	i	i	i
CCc1ccc(NC(=O)C2(c3ccccc3)CC2(Cl)Cl)cc1 (centres undefined)	i	i	i	i	54
O=C(N/N=C/c1ccccc1Cl)c1[nH]c2ccc(Br)cc2c1-c1ccccc1	i	i	i	i	71
N#CC(c1cccc(C(F)(F)F)c1)(c1ncc(C(F)(F)F)cc1Cl)N1CCOCC1 (centres undefined)	i	i	i	?	56
C[C@@H]1[C@H](c2ccccc2)OCCS(=O)(=O)N1Cc1ccc(Cl)cc1	nt	nt	nt	nt	i
COc1ccc(CNC(=O)CCC(=O)c2ccc(F)cc2)cc1OC	i	i	nt	nt	i
O=C(NCCc1ccc(O)c(O)c1)C1COc2ccccc2O1 (centres undefined)	i	i	i	89	i
COc1ccccc1OC(=O)Nc1ccc(Cl)cc1	nt	0.71µM	i	i	nt
CCOC(=O)C(Cc1ccccc1)C(=O)Nc1ccc(N(CC)CC)cc1 (centres undefined)	i	i	i	i	i
CC(C)(C)c1ccc(NC(=O)N2CCCN(c3ccc([N+](=O)[O-])cn3)CC2)cc1	i	i	i	92	i
CN(C)N=Nc1ccc(/C=C2\C=Cc3ccccc32)cc1	nt	nt	nt	nt	i
COc1cc2c(c(O)c1OC)-c1c(cc(OC)c(OC)c1OC)C[C@@H](C)[C@@H](C)C2	i	20µM	i	i	i
COc1cc2c(NC3CCN(C)CC3)nc(N3CCCN(C)CC3)nc2cc1OCc1ccccc1	nt	nt	nt	nt	i
CCc1ccc(C(C)NC(=S)NCc2ccc(F)cc2)cc1 (centres undefined)	i	i	i	?	i
C=C(c1ccc2ccccc2n1)c1cccs1	nt	nt	nt	nt	i
CSC1=NSC2=NC(=O)/C(=C\c3coc4ccccc4c3=O)C(=N)N12	i	i	i	?	76
O=C(NC(NC(=S)N1CCOCC1)C(Cl)(Cl)Cl)c1cccc2ccccc12 (centres undefined)	i	i	i	?	i
CCN1CCc2c(sc(NC(=O)CSc3ccccc3)c2-c2nc3ccccc3s2)C1	i	nt	i	?	70
CC(C)(C)n1ncc2c(=O)n(Cc3cccc(Cl)c3Cl)cnc21	i	nt	nt	nt	i
COc1ccc(-[n+]2c(C)cc(/C=C3\Sc4ccccc4N3C)cc2C)cc1	i	i	?	?	69
SMILES	TRPML1 blocker	A-T KAP1 phos	TRPV1 PAM	TRPV1 ag	TRPML1 ag
CCOC(=O)C(Cc1ccccc1)C(=O)Nc1cccc(C)c1 (centres undefined)	i	i	i	85	i
O=C(O)CN1C(=O)/C(=C/c2cccc(Cl)c2)Oc2ccccc21	i	5µM	i	i	i
O=C(C[n+]1cccc2cc(Cl)ccc21)c1ccc2ccccc2c1	nt	nt	nt	nt	i
Cc1ccc(Nc2nc(N)c([N+](=O)[O-])c(N3CCC(C)CC3)n2)cc1C	i	32µM	i	i	i
CCn1c(C(=O)N2CCCC(C(=O)N3CCN(c4ccccc4)CC3)C2)cc2sccc21 (centres undefined)	?	nt	nt	nt	61
CN(Cc1ccccc1)c1ccc(/C=C/c2sc3ccccc3[n+]2C)cc1	nt	nt	nt	nt	i
CN(C)/[N+]([O-])=N/Oc1ccc([N+](=O)[O-])cn1	i	nt	nt	nt	i
O=C(OCC(=O)N(Cc1ccccc1)Cc1ccccc1)c1ccccc1NCCO	i	22µM	i	i	i
CCC[n+]1c(/C=C/c2c(OC)cc(OC)cc2OC)ccc2ccccc21	nt	nt	nt	nt	i
CCN(CC)CCOC(=O)c1ccc([N+](=O)[O-])cc1	i	35µM	i	i	i
O=C(NCc1ccc(F)cc1)Nc1cccc(Cl)c1	i	i	i	i	i
NS(=O)(=O)c1ccc(NC(=O)c2ccc3c(c2)CCCC3)cc1	i	i	i	92	i
CCc1cnc2ccccc2c1/C=C/c1ccc(N(C)C)cc1	nt	nt	nt	nt	i
CC(=O)n1c2ccccc2c2ccccc21	i	i	i	i	i
CSc1ccc(/C=N/NC(=O)c2ccc(C)c(C)c2)cc1	i	nt	i	82	i
CCCCNc1ncnc2oc(-c3ccco3)c(-c3ccco3)c12	nt	nt	nt	nt	i
CC1(C)CC(=O)c2cc(C(=O)Nc3cccc4ccccc34)c(=O)[nH]c2C1	nt	nt	nt	nt	i
Cc1ccc(S(=O)(=O)N2CCc3ccccc3C2CN2C(=O)c3ccccc3C2=O)cc1 (centres undefined)	i	i	i	i	87
c1ccc(-n2c3ccccc3c3ccccc32)cc1	i	25µM	i	i	i
CCOc1ccc(C(C)NC(=S)NCc2ccc(F)cc2)cc1 (centres undefined)	i	i	i	86	i
CCN(CC)CCOC(=O)c1ccc(N)cc1	i	i	i	i	i
COc1cc(/C=N/NC(=O)C2COc3ccccc3O2)ccc1O (centres undefined)	i	i	i	i	i
CC(C)(C)c1ccc2c(c1)OC(C(=O)N/N=C\c1ccncc1)CO2 (centres undefined)	i	i	i	109	i
COc1ccc(CNC(=O)CN2CCN(c3cccc(C)c3C)CC2)cc1	i	i	i	80	i
Cc1ccc(OCCSc2nc3ccccc3n2CC(=O)O)cc1C	i	i	95	i	i
SMILES	TRPML1 blocker	A-T KAP1 phos	TRPV1 PAM	TRPV1 ag	TRPML1 ag
CC1=CC(=O)C=C(C)C1=NOS(=O)(=O)c1ccccc1	i	i	i	i	i
Cc1ccc(C(C)C)c2oc(=O)cc(-c3ccc(-c4ccc(C(F)(F)F)cc4)cc3)c12	i	i	nt	nt	i
Cc1ccc(NC2CCCN(C(=O)CN3C(=O)c4ccccc4C3=O)C2)cc1C (centres undefined)	i	i	i	?	i
CCSc1ccc(-c2nn(-c3ccccc3)cc2/C=C(/C#N)C(=O)NC)cc1	i	i	i	?	i
CCCCCN(CCCCC)c1ccc(/C=C/c2ccnc3ccccc23)cc1	nt	nt	nt	nt	i
COc1cc2nc(N3CCOCC3)nc(NC3CCN(Cc4ccccc4)CC3)c2cc1OC	nt	nt	nt	nt	i
